Source: PubChem BioAssay
For some assays here: Measured potencies and affinities stand elsewhere. The source made the active and inactive calls. Unless noted, no rule for the calls is given here.

Tests used:
[1] = antimalarial activity against Dd2 strain (AID 2302;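 active = growth inhibition above 50% at the single 2 µM test dose, taken to imply half-maximal potency below 2 µM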;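 also: 0% = DMSO untreated growth and 100% = chloroquine plus artemisinin killed control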); settings: P. falciparum Dd2 in RBCs, LDH growth readout, 72 h; at 2 µM; hits give high values
[2] = HepG2 cytotoxicity, primary screen, cytotoxicity control for P. falciparum antimalarial project, cell-based, ATP luminescence (AID 2303;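 active = inhibition above 50%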;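 also: 0% = DMSO wells and 100% = digitonin-killed cells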); settings: HepG2 viability, 24-48 h, at 10 µM, hits give high values
[3] = target: L-lactate dehydrogenase (Plasmodium falciparum (isolate CDC / Honduras)) (UniProt Q27743); test: PfLDH activity inhibition – cell lysate, 3D7 strain, counter-screen for P. falciparum growth inhibition project (AID 2304);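 also: 0% = vehicle and 100% = reference inhibitor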; settings: P. falciparum 3D7 crude extract, LDH APAD/NBT absorbance; at 2 µM; hits give high values
[4] = inhibition of 3D7 malaria parasite growth – strain 3D7 (AID 2306);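 also: 0% = DMSO wells and 100% = chloroquine plus artemisinin control wells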; settings: P. falciparum 3D7 erythrocytic growth, LDH absorbance, 72 h; at 2 µM; hits give high values
[5] = target: Calcium-dependent protein kinase 1 (Plasmodium falciparum (isolate 3D7)) (UniProt P62344); test: PfCDPK1 kinase inhibitors, biochemical, TCAMS library (AID 1159585; cut-off not given, nearly all actives have IC50 up to about 0.98 µM;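 also: inhibitors leave more ATP so luminescence rises with inhibition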); settings: recombinant PfCDPK1, Kinase-Glo ATP depletion luminescence
[6] = target: Plasmodium falciparum protein kinase 6 (PK6, PF3D7_1337100) (UniProt Q8IDW1); test: PfPK6 kinase inhibitors, biochemical, TCAMS library (AID 1159586); settings: recombinant PfPK6, Kinase-Glo ATP depletion luminescence
[7] = target: Protein kinase 7 (PK7), Plasmodium falciparum 3D7 (PF3D7_0213400) (UniProt Q7YTF7); test: inhibition of Plasmodium PK7 catalytic activity – biochemical, TCAMS antimalarial set, Kinase-Glo luminescence (AID 1159587); settings: recombinant PfPK7, Kinase-Glo ATP depletion luminescence
[8] = target: Calcium-dependent protein kinase 4 (Plasmodium falciparum (isolate 3D7)) (UniProt Q8IBS5); test: PfCDPK4 kinase inhibitors, biochemical, TCAMS library (AID 1159588; cut-off not given, nearly all actives have IC50 up to about 0.91 µM); settings: recombinant PfCDPK4, Kinase-Glo ATP depletion luminescence
Sequence of Calcium-dependent protein kinase 4 (Plasmodium falciparum (isolate 3D7)) (Q8IBS5 whole entry, looked up): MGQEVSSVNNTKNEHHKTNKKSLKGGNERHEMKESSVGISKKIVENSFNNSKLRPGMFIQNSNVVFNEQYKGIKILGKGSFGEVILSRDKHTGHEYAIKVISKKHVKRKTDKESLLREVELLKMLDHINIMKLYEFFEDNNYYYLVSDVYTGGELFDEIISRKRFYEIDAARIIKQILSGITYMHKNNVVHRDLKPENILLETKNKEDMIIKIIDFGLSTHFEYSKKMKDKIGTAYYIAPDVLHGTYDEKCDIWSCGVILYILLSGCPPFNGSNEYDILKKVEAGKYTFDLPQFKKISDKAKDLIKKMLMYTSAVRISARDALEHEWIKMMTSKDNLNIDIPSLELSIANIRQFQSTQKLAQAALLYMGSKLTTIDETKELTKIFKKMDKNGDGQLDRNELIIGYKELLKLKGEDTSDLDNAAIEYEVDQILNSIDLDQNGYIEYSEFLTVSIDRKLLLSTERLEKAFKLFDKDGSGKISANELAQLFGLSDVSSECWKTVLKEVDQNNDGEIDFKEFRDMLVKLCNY

Sequence of Protein kinase 7 (PK7), Plasmodium falciparum 3D7 (PF3D7_0213400) (Q7YTF7 1-343): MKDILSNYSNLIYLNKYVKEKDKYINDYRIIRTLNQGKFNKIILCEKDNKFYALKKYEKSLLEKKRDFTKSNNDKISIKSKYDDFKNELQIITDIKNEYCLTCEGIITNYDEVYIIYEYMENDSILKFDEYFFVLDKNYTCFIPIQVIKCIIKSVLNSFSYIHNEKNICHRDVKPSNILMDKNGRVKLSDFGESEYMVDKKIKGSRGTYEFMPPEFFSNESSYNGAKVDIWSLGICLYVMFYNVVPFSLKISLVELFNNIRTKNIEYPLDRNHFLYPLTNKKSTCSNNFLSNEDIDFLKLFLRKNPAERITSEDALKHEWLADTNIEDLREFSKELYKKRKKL
Sequence of Plasmodium falciparum protein kinase 6 (PK6, PF3D7_1337100) (Q8IDW1 1-305): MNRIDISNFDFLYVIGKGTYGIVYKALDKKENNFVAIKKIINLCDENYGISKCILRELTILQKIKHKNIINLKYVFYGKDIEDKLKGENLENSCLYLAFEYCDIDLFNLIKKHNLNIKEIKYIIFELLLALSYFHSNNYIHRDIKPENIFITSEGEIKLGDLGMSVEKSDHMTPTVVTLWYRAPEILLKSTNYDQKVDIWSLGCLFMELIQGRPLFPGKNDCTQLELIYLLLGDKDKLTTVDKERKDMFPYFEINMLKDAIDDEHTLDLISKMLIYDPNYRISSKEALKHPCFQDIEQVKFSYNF
Sequence of Calcium-dependent protein kinase 1 (Plasmodium falciparum (isolate 3D7)) (P62344 whole entry, looked up): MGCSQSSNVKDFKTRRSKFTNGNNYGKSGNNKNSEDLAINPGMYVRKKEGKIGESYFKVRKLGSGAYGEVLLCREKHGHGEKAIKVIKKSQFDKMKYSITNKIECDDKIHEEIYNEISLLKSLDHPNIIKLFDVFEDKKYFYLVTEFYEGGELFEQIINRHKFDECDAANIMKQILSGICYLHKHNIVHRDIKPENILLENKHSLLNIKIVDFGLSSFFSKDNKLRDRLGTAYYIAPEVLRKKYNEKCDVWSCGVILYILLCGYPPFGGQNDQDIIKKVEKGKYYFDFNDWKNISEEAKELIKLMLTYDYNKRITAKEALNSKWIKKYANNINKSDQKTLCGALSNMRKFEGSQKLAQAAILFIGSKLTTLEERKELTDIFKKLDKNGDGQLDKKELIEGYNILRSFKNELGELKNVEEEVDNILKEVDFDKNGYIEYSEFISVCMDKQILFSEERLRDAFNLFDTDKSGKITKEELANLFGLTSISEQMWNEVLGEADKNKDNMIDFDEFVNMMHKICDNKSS
Sequence of L-lactate dehydrogenase (Plasmodium falciparum (isolate CDC / Honduras)) (Q27743 whole entry, looked up): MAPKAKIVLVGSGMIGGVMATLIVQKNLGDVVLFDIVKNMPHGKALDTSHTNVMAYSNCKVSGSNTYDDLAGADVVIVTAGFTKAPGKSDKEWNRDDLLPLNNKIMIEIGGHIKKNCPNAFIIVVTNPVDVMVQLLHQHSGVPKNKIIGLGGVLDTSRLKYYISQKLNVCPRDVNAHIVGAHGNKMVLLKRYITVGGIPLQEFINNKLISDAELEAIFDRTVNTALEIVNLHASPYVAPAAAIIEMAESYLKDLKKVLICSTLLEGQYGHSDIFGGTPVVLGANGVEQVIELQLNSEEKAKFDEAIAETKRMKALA

NC1CCN(Cc2ccc(-c3ccc(-c4nc5ccccc5[nH]4)s3)cc2)C1 (stereo not given)
active: growth inhibition [1] 99% | growth inhibition [4] 101%
inactive: inhibition [2] 32% | inhibition [3] -6% | outcome [5] | outcome [6] | outcome [7] | outcome [8]

COc1ccc(-c2nc(NCc3ccccc3)c3cc(OC)c(OC)cc3n2)cc1
inactive: inhibition [2] 15% | inhibition [3] -1% | outcome [5] | outcome [6] | outcome [7] | outcome [8]
active: growth inhibition [1] 100% | growth inhibition [4] 101%

NC(=O)c1ccc(C(=O)Nc2cccc(-c3csc(-c4nc5ccccc5[nH]4)c3)c2)cc1
active: growth inhibition [4] 100%
inactive: growth inhibition [1] 35% | inhibition [2] 14% | inhibition [3] -4% | outcome [5] | outcome [6] | outcome [7] | outcome [8]

CC(C)N1CCC(N(Cc2ccc(-c3ccc(C(F)(F)F)cc3)cc2)C(=O)CCCn2c(CCc3cccc(F)c3F)nc(=O)c3ccccc32)CC1
inactive: inhibition [2] 45% | inhibition [3] -5% | outcome [5] | outcome [6] | outcome [7] | outcome [8]
active: growth inhibition [1] 60% | growth inhibition [4] 89%

COC(=O)c1cccc(CNCc2ccc(-c3ccc(-c4nc5ccc(C(F)(F)F)cc5[nH]4)s3)cc2)c1
inactive: inhibition [2] 34% | inhibition [3] -2% | outcome [5] | outcome [6] | outcome [7] | outcome [8]
active: growth inhibition [1] 96% | growth inhibition [4] 101%

CN(CC1CCC(NC(=O)/C=C/c2ccc(Cl)c(Cl)c2)CC1)C1CCC(c2c[nH]c3ccccc23)CC1 (stereo not given)
inactive: inhibition [3] -3% | outcome [5] | outcome [6] | outcome [7] | outcome [8]
active: growth inhibition [1] 53% | inhibition [2] 53% | growth inhibition [4] 99%

Cc1cccc2[nH]c(-c3ccc(-c4cccc(NC(=O)Nc5ccc(Cl)cc5)c4)s3)nc12
active: growth inhibition [1] 52% | growth inhibition [4] 102%
inactive: inhibition [2] 25% | inhibition [3] -1% | outcome [5] | outcome [6] | outcome [7] | outcome [8]

CN1CCc2cc(NC(=O)c3cc4ccccc4s3)cc(-c3ccccc3)c2CC1
inactive: growth inhibition [1] 11% | inhibition [2] 20% | inhibition [3] -2% | outcome [5] | outcome [6] | outcome [7] | outcome [8]
active: growth inhibition [4] 91%

O=C(/C=C/c1ccc(-c2nc3ccc(Cl)cc3[nH]2)cc1)NC1CCN(Cc2ccccc2)CC1
inactive: inhibition [2] 3% | inhibition [3] 0% | outcome [5] | outcome [6] | outcome [7] | outcome [8]
active: growth inhibition [1] 92% | growth inhibition [4] 100%

N#Cc1cccc(NC(=O)Nc2ccc(-c3csc(-c4nc5ccccc5[nH]4)c3)cc2)c1
inactive: inhibition [3] -3% | outcome [5] | outcome [6] | outcome [7] | outcome [8]
active: growth inhibition [1] 97% | inhibition [2] 63% | growth inhibition [4] 103%

COc1ccc(C(=O)N2CCc3cc4nccc(N5CCN6CCC[C@H]6C5)c4cc32)cc1
active: growth inhibition [1] 50% | growth inhibition [4] 98%
inactive: inhibition [2] 1% | inhibition [3] -12% | outcome [5] | outcome [6] | outcome [7] | outcome [8]

CCC[C@@H]([C@@H](CC1CCC(C)CC1)C(=O)N[C@@H](CO)C(=O)Nc1nccs1)N(O)C=O (stereo not given in full)
inactive: inhibition [2] 0% | inhibition [3] -2% | outcome [5] | outcome [6] | outcome [7] | outcome [8]
active: growth inhibition [1] 84% | growth inhibition [4] 100%

NC(=S)Cc1ccc2c(c1)OCO2
active: growth inhibition [4] 96%
inactive: growth inhibition [1] -3% | inhibition [2] 43% | inhibition [3] -2% | outcome [5] | outcome [6] | outcome [7] | outcome [8]

CC(C(=O)NC1CCN(c2ccnc(Nc3ccc(F)cc3)n2)C1)c1ccc(Cl)cc1 (stereo not given)
active: growth inhibition [1] 90% | growth inhibition [4] 95%
inactive: inhibition [2] 17% | inhibition [3] -4% | outcome [5] | outcome [6] | outcome [7] | outcome [8]

COc1cc2nc(NCc3cccc(CNC(=O)c4ccc(-c5ccc(C(C)=O)cc5)cc4)c3)nc(N)c2cc1OC
active: growth inhibition [1] 72% | growth inhibition [4] 100%
inactive: inhibition [2] 32% | inhibition [3] -2% | outcome [5] | outcome [6] | outcome [7] | outcome [8]

COc1ccc2nccc([C@@H](O)CN3CCC(NCc4ccc5c(c4)NC(=O)CO5)CC3)c2c1
inactive: growth inhibition [1] 6% | inhibition [2] 1% | inhibition [3] 5% | outcome [5] | outcome [6] | outcome [7] | outcome [8]
active: growth inhibition [4] 99%

O=C(/C=C/c1ccc(F)cc1)NC1CCC(CCN2CCc3ccccc3CC2)CC1 (stereo not given)
inactive: growth inhibition [1] 36% | inhibition [2] 27% | inhibition [3] 4% | outcome [5] | outcome [6] | outcome [7] | outcome [8]
active: growth inhibition [4] 91%

CC(C)(C)c1nn(-c2ccccc2)c2[nH]c(=O)c(CNC3CCCC3)cc12
active: growth inhibition [1] 70% | growth inhibition [4] 100%
inactive: inhibition [2] 7% | inhibition [3] 5% | outcome [5] | outcome [6] | outcome [7] | outcome [8]

Cc1cc(Nc2ccc(O)cc2)nc2cc(O)ccc12
active: growth inhibition [4] 100%
inactive: growth inhibition [1] 9% | inhibition [2] 0% | inhibition [3] -2% | outcome [5] | outcome [6] | outcome [7] | outcome [8]

Cc1nc(-c2cccc(Nc3nccc(NCC(O)c4cccc(F)c4)n3)c2)cs1 (stereo not given)
active: growth inhibition [1] 59% | growth inhibition [4] 98%
inactive: inhibition [2] 39% | inhibition [3] 1% | outcome [5] | outcome [6] | outcome [7] | outcome [8]

CCC(ON1C(N)=NC(N)=NC1(C)C)c1ccccc1 (stereo not given)
inactive: growth inhibition [1] -5% | inhibition [3] -4% | outcome [5] | outcome [6] | outcome [7] | outcome [8]
active: inhibition [2] 61% | growth inhibition [4] 96%

COc1cc(-c2cc(-c3ccc(S(C)(=O)=O)cc3)cnc2N)ccc1O
inactive: inhibition [2] 37% | inhibition [3] -2% | outcome [5] | outcome [6] | outcome [7] | outcome [8]
active: growth inhibition [1] 97% | growth inhibition [4] 97%

CCNc1cc(C(=O)N[C@@H](Cc2ccccc2)[C@H](O)CN[C@@H](C)c2cccc(OC)c2)cc(N2CCCC2=O)c1
active: growth inhibition [1] 65% | growth inhibition [4] 95%
inactive: inhibition [2] 5% | inhibition [3] -1% | outcome [5] | outcome [6] | outcome [7] | outcome [8]

COc1cc2nc(N(C)Cc3cccc(I)c3)nc(N)c2cc1OC
inactive: inhibition [2] 7% | inhibition [3] 1% | outcome [5] | outcome [6] | outcome [7] | outcome [8]
active: growth inhibition [1] 88% | growth inhibition [4] 101%

Cc1ccc2ncc(Cl)c(CCN3CCC(NCc4ccc5c(n4)NC(=O)CS5)CC3)c2n1
active: growth inhibition [4] 90%
inactive: growth inhibition [1] 12% | inhibition [2] 13% | inhibition [3] -3% | outcome [5] | outcome [6] | outcome [7] | outcome [8]

CC(C)(C)c1ccc(NC(=O)c2cccc(CN3CCCN(Cc4cccc(Cl)c4)CC3)c2)cc1
inactive: growth inhibition [1] 30% | inhibition [3] 3% | outcome [5] | outcome [6] | outcome [7] | outcome [8]
active: inhibition [2] 61% | growth inhibition [4] 85%

COc1ccc(N(c2nc(-c3cc(Cl)ccc3Cl)cs2)C2CCNC2)cc1 (stereo not given)
inactive: growth inhibition [1] 9% | inhibition [2] 21% | inhibition [3] 3% | outcome [5] | outcome [6] | outcome [7] | outcome [8]
active: growth inhibition [4] 95%

CC(=O)Nc1ccc(CN2CCC(NC(=O)c3ccc(-c4cccc(F)c4)s3)CC2)cc1
active: growth inhibition [4] 96%
inactive: growth inhibition [1] 13% | inhibition [2] 6% | inhibition [3] 0% | outcome [5] | outcome [6] | outcome [7] | outcome [8]

CCCC(C)Nc1nc(C)cc(N[C@@H](CC(C)C)C(=O)NC2CCCC2)n1 (stereo not given in full)
inactive: growth inhibition [1] 22% | inhibition [2] 6% | inhibition [3] -2% | outcome [5] | outcome [6] | outcome [7] | outcome [8]
active: growth inhibition [4] 85%

CCc1cn2c3c(cc(C(=O)N[C@@H](Cc4cccc(Cl)c4)[C@H](O)CNC4CCOCC4)cc13)N(C)S(=O)(=O)CC2
active: growth inhibition [1] 98% | growth inhibition [4] 98%
inactive: inhibition [2] 2% | inhibition [3] -1% | outcome [5] | outcome [6] | outcome [7] | outcome [8]

COc1ccc2nccc([C@@H](O)CN3CC[C@H](NCc4ccc5c(n4)NC(=O)CS5)[C@H](F)C3)c2c1
inactive: inhibition [2] 5% | inhibition [3] 0% | outcome [5] | outcome [6] | outcome [7] | outcome [8]
active: growth inhibition [1] 88% | growth inhibition [4] 89%

COc1ccc2c(=O)ccn(CCN3CCC(NCc4ccc5c(n4)NC(=O)CS5)CC3)c2c1
inactive: inhibition [2] 7% | inhibition [3] 1% | outcome [5] | outcome [6] | outcome [7] | outcome [8]
active: growth inhibition [1] 99% | growth inhibition [4] 98%

CC1(C)N=C(N)N=C(N)N1OCCCOc1ccccc1Cl
inactive: inhibition [3] 1% | outcome [5] | outcome [6] | outcome [7] | outcome [8]
active: growth inhibition [1] 94% | inhibition [2] 64% | growth inhibition [4] 96%

CCc1c(C(=O)NC2CCC(N3CCC(c4ccccc4OC)CC3)CC2)[nH]c2ccc(Br)cc12 (stereo not given)
inactive: inhibition [3] -1% | outcome [5] | outcome [6] | outcome [7] | outcome [8]
active: growth inhibition [1] 98% | inhibition [2] 85% | growth inhibition [4] 101%

COc1cc2c(c(Cl)c1OC)CCN(Cc1ccccc1)CC2c1ccc(C(N)=O)cc1 (stereo not given)
active: growth inhibition [1] 60% | growth inhibition [4] 97%
inactive: inhibition [2] 7% | inhibition [3] -5% | outcome [5] | outcome [6] | outcome [7] | outcome [8]

CNC(=O)C1Cc2c([nH]c3ccc(Cl)cc23)C2(CCN(CCc3ccccc3)CC2)N1 (stereo not given)
active: growth inhibition [4] 98%
inactive: growth inhibition [1] 16% | inhibition [2] 2% | inhibition [3] -2% | outcome [5] | outcome [6] | outcome [7] | outcome [8]

CCCN1CCN(c2ccccc2NS(=O)(=O)c2ccc(C(=O)Nc3ccc(Cl)cc3)cc2)CC1
inactive: growth inhibition [1] 9% | inhibition [2] 17% | inhibition [3] -2% | outcome [5] | outcome [6] | outcome [7] | outcome [8]
active: growth inhibition [4] 84%

CC1(C)N=C(N)N=C(N)N1OCc1cccc(Cl)c1Cl
active: growth inhibition [1] 75% | inhibition [2] 68% | growth inhibition [4] 92%
inactive: inhibition [3] -1% | outcome [5] | outcome [6] | outcome [7] | outcome [8]

Cn1nccc1C(=O)NCCNCc1cccc(-c2ccc(-c3nc4ccccc4[nH]3)s2)c1
inactive: inhibition [2] 22% | inhibition [3] -4% | outcome [5] | outcome [6] | outcome [7] | outcome [8]
active: growth inhibition [1] 94% | growth inhibition [4] 100%

CS(=O)(=O)N(c1ccccc1)c1cc(C(=O)N[C@@H](Cc2ccccc2)[C@H](O)CNC2CC2)cc(N2CCCC2=O)c1
active: growth inhibition [1] 98% | growth inhibition [4] 100%
inactive: inhibition [2] 1% | inhibition [3] 4% | outcome [5] | outcome [6] | outcome [7] | outcome [8]
